How the values were obtained:
Experiment in all cases: DAPPL (digital affinity profiling via proximity ligation, sequencing); 10 mM Tris-HCl pH 7.5, 50 mM NaCl, 1 mM DTT, 4% glycerol, room temperature, 30 min; GST-TFs on glutathione beads, 16-mer random dsDNA library, 0.1% formaldehyde crosslink after washing; high values mean tight binding
FEV = target: T1, FEV (Homo sapiens, UniProt Q99581 1-238); conditions: protein: recombinant; tags: N-terminal GST; dsDNA, one strand shown
T1 sequence: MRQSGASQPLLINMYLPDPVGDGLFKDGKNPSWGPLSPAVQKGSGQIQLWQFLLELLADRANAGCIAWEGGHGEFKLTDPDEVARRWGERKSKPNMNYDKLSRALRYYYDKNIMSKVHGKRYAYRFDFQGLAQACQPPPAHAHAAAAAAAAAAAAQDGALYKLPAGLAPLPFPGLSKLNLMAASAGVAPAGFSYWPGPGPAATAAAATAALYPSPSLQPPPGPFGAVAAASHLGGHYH
Procedure, shortened: (§1)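 Yeast served to express human transcription factors as GST fusions, which were then captured on glutathione beads and labelled with DNA barcodes. Pooled with a tag-only sample, they were incubated with 200 nmole of a 16-mer random double-stranded DNA library for 30 min at room temperature in Tris/NaCl/DTT/glycerol buffer, washed, crosslinked with 0.1% formaldehyde, ligated by proximity, amplified by PCR and sequenced. Dividing each hexamer's read frequency for a factor by its frequency for the tag-only sample gives the binding signal.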

ETV5 = ETV5 (Homo sapiens, UniProt P41161 1-510); conditions: protein: recombinant; tags: N-terminal GST; dsDNA, one strand shown
Sequence of ETV5 (P41161 whole entry): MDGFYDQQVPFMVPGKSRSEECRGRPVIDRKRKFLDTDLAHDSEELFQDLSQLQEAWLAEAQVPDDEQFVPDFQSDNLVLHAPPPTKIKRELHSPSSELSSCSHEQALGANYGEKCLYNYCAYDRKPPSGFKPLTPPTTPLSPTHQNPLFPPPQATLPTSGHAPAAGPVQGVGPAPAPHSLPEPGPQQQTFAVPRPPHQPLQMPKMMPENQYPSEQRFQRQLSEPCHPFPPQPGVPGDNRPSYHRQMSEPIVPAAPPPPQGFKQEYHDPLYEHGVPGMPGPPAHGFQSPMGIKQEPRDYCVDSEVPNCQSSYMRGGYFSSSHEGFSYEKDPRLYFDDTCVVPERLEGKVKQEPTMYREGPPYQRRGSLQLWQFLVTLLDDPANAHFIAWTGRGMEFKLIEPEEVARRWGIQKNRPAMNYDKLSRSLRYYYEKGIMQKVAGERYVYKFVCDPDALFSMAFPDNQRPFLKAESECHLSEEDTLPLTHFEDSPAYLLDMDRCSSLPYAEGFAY
Procedure, shortened: as §1

HSF1 = HSF1 (Homo sapiens, UniProt Q00613 1-529); conditions: protein: recombinant; tags: N-terminal GST; chain copies: 3; dsDNA, one strand shown
Sequence of HSF1 (Q00613 whole entry): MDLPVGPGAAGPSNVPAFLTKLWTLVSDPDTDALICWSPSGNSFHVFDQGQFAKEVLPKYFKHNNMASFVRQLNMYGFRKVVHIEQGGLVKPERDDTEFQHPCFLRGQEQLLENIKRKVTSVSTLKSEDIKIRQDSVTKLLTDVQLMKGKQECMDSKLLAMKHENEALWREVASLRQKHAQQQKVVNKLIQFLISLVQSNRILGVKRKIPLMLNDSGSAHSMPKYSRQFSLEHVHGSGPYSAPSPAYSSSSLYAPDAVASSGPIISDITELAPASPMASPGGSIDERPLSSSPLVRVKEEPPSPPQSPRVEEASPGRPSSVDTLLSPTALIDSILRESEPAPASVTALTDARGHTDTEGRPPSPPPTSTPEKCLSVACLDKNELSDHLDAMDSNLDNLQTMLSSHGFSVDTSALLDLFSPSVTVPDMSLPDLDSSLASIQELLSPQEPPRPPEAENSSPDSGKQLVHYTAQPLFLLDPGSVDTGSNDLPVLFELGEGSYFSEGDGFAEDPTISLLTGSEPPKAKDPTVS
Procedure, shortened: as §1

SPIC = target: T2, SPIC (Homo sapiens, UniProt Q8N5J4 1-248); conditions: protein: recombinant; tags: N-terminal GST; dsDNA, one strand shown
T2 sequence: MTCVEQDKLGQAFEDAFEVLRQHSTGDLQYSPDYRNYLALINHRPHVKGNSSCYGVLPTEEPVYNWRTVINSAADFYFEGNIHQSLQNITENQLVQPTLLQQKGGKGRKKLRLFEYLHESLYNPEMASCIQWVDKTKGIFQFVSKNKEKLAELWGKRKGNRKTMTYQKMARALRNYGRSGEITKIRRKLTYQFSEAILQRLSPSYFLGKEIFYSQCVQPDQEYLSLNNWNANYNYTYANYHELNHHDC
Procedure, shortened: as §1

ELF4 = ELF4 (Homo sapiens, UniProt Q99607 1-663); conditions: protein: recombinant; tags: N-terminal GST; dsDNA, one strand shown
Sequence of ELF4 (Q99607 whole entry): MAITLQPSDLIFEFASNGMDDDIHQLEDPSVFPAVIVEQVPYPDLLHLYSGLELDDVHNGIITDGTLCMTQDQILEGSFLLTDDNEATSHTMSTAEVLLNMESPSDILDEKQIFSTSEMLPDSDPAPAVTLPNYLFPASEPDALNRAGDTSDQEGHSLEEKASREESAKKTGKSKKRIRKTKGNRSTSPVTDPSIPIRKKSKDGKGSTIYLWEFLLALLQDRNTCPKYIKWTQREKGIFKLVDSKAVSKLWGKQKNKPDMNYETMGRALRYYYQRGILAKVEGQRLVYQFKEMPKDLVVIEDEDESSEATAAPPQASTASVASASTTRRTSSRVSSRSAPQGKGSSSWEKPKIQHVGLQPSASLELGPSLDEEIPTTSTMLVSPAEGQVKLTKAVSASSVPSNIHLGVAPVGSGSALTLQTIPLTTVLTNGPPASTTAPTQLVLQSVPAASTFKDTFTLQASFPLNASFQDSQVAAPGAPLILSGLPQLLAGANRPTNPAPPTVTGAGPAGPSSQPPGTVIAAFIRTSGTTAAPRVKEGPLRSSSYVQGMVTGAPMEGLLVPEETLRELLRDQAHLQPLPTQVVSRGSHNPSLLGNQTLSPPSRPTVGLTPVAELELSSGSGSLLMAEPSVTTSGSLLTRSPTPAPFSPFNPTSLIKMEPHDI
Procedure, shortened: as §1

ELK4 = target: T3, ELK4 (Homo sapiens, UniProt P28324-2 1-405); conditions: protein: recombinant; tags: N-terminal GST; dsDNA, one strand shown
T3 sequence: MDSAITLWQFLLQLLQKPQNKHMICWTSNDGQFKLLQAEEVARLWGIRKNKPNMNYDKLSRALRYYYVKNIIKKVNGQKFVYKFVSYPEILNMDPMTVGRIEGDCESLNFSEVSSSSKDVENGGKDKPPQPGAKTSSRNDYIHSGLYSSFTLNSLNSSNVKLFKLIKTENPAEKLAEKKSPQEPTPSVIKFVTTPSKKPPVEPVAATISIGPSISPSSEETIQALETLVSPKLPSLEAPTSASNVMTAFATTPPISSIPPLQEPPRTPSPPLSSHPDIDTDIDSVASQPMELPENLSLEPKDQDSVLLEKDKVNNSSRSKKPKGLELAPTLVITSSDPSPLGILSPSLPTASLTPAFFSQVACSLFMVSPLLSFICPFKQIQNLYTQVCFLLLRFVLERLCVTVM
Procedure, shortened: as §1

ETV2 = target: T4, ETV2 (Homo sapiens, UniProt O00321 1-342); conditions: protein: recombinant; tags: N-terminal GST; dsDNA, one strand shown
T4 sequence: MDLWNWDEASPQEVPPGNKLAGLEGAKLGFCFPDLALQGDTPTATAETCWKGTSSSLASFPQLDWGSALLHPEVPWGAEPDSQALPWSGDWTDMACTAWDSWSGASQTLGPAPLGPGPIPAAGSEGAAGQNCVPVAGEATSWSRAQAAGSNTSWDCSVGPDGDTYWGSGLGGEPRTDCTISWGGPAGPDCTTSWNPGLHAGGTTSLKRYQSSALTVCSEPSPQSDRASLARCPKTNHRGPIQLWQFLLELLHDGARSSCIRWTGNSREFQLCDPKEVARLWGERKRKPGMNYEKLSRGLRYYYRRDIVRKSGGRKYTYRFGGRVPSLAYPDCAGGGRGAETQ
Procedure, shortened: as §1

ELF3 = target: T5, ELF3 (Homo sapiens, UniProt P78545 1-371); conditions: protein: recombinant; tags: N-terminal GST; dsDNA, one strand shown
T5 sequence: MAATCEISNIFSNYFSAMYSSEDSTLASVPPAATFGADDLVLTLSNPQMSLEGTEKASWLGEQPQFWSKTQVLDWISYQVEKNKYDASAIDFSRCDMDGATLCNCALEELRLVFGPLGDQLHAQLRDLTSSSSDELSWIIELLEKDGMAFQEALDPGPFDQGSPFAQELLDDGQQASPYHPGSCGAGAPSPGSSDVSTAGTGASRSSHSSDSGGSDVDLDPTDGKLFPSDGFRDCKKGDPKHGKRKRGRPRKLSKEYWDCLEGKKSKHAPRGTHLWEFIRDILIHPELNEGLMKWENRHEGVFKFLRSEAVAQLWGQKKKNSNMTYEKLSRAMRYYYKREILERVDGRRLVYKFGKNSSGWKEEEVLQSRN
Procedure, shortened: as §1

CRX = CRX (Homo sapiens, UniProt O43186 1-299); conditions: protein: recombinant; tags: N-terminal GST; dsDNA, one strand shown
Sequence of CRX (O43186 whole entry): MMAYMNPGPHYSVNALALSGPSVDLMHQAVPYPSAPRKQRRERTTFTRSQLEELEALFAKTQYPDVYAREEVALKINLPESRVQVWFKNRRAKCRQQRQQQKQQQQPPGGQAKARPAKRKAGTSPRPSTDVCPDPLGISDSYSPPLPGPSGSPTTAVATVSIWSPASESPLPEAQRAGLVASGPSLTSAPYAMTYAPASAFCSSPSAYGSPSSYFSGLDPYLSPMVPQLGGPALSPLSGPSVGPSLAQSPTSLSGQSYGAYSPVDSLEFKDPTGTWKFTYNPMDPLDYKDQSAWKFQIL
Procedure, shortened: as §1

ETV1 = ETV1 (Homo sapiens, UniProt P50549 1-477); conditions: protein: recombinant; tags: N-terminal GST; dsDNA, one strand shown
Sequence of ETV1 (P50549 whole entry): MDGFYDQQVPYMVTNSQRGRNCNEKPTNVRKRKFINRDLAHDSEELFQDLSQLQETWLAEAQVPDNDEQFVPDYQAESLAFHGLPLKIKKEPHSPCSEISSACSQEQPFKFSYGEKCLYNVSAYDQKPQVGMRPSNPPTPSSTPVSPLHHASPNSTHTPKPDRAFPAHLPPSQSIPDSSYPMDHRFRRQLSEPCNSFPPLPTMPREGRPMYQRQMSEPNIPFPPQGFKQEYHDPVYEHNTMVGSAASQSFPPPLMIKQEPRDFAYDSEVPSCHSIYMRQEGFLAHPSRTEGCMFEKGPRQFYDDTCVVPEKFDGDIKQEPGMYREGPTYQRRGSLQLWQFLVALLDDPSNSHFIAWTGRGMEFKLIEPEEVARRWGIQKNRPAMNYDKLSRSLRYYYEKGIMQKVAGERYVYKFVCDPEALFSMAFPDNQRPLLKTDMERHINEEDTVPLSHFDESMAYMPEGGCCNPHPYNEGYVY
Procedure, shortened: as §1

ERF = target: T6, ERF (Homo sapiens, UniProt P50548 1-548); conditions: protein: recombinant; tags: N-terminal GST; dsDNA, one strand shown
T6 sequence: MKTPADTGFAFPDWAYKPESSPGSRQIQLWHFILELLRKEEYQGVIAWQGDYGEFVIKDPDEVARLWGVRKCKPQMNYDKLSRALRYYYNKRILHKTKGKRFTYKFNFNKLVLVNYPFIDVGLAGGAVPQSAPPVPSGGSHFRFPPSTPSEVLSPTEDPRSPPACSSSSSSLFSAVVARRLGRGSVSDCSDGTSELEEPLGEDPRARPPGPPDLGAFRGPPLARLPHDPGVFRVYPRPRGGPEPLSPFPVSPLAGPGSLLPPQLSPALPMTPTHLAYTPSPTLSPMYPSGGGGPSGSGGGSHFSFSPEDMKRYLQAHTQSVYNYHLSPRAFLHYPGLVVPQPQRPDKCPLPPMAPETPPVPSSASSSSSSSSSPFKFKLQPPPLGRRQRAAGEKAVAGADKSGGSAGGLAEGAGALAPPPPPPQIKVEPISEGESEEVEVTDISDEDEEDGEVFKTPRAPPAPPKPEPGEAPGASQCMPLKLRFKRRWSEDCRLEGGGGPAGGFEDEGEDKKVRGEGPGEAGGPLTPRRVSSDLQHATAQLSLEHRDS
Procedure, shortened: as §1

ETV3L = target: T7, ETV3L (Homo sapiens, UniProt Q6ZN32 1-361); conditions: protein: recombinant; tags: N-terminal GST; dsDNA, one strand shown
T7 sequence: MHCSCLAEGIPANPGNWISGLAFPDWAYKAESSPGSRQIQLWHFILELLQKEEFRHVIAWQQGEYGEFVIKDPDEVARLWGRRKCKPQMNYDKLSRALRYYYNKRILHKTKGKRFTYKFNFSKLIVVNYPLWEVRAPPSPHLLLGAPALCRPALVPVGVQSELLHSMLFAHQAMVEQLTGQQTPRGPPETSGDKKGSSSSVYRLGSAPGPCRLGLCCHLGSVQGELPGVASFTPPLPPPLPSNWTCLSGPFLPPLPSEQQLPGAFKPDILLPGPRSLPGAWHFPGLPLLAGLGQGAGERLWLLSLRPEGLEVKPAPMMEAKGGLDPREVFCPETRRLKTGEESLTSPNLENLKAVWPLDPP
Procedure, shortened: as §1

ETS2 = target: T8, ETS2 (Homo sapiens, UniProt P15036 1-469); conditions: protein: recombinant; tags: N-terminal GST; dsDNA, one strand shown
T8 sequence: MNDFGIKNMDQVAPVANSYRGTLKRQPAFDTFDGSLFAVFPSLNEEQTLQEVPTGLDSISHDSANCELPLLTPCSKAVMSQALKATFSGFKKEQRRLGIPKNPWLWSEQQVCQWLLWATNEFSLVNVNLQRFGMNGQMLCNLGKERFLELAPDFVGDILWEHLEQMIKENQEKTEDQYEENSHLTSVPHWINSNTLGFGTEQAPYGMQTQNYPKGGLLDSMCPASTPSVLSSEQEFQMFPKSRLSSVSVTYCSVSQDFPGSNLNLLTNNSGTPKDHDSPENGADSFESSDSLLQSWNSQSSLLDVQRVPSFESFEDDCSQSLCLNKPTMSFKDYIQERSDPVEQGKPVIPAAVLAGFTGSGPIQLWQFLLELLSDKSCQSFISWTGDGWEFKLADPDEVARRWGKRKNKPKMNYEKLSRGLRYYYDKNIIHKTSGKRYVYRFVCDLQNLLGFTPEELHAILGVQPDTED
Procedure, shortened: as §1

SPDEF = target: T9, SPDEF (Homo sapiens, UniProt O95238 1-335); conditions: protein: recombinant; tags: N-terminal GST; dsDNA, one strand shown
T9 sequence: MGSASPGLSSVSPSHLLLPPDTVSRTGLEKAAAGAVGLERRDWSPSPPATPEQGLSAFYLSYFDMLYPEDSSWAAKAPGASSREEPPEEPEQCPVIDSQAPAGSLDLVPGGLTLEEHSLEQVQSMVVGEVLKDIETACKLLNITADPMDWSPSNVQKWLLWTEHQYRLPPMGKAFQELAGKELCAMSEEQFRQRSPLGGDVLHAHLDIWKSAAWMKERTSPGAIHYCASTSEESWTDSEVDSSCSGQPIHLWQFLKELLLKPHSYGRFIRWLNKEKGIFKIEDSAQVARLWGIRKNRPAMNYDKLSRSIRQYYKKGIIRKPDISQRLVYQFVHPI
Procedure, shortened: as §1

ETV7 = target: T10, ETV7 (Homo sapiens, UniProt Q9Y603 1-341); conditions: protein: recombinant; tags: N-terminal GST; dsDNA, one strand shown
T10 sequence: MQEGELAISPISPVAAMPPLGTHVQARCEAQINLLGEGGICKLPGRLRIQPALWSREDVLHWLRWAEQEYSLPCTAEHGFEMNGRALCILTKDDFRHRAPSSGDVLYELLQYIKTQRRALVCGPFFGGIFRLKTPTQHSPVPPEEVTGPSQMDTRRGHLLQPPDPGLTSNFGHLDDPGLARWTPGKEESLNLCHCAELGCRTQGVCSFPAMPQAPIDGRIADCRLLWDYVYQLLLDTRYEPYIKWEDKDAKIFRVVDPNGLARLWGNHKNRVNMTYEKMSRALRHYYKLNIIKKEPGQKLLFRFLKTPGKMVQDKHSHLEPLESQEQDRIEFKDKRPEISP
Procedure, shortened: as §1

ELF5 = target: T11, ELF5 (Homo sapiens, UniProt Q9UKW6-2 1-255); conditions: protein: recombinant; tags: N-terminal GST; dsDNA, one strand shown
T11 sequence: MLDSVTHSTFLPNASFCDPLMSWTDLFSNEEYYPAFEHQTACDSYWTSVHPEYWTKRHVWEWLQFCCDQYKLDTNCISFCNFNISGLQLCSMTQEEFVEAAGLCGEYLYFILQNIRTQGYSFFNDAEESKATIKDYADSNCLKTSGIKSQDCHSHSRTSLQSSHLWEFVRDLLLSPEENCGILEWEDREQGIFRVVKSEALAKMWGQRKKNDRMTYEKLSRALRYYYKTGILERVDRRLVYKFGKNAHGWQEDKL
Procedure, shortened: as §1

ETV3 = target: T12, ETV3 (Homo sapiens, UniProt P41162-2 1-143); conditions: protein: recombinant; tags: N-terminal GST; dsDNA, one strand shown
T12 sequence: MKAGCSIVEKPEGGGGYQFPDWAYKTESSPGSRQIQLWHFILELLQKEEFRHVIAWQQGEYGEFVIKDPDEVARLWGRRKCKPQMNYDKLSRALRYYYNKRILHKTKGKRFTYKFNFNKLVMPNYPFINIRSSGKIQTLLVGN
Procedure, shortened: as §1

ETV6 = ETV6 (Homo sapiens, UniProt P41212 1-452); conditions: protein: recombinant; tags: N-terminal GST; dsDNA, one strand shown
Sequence of ETV6 (P41212 whole entry): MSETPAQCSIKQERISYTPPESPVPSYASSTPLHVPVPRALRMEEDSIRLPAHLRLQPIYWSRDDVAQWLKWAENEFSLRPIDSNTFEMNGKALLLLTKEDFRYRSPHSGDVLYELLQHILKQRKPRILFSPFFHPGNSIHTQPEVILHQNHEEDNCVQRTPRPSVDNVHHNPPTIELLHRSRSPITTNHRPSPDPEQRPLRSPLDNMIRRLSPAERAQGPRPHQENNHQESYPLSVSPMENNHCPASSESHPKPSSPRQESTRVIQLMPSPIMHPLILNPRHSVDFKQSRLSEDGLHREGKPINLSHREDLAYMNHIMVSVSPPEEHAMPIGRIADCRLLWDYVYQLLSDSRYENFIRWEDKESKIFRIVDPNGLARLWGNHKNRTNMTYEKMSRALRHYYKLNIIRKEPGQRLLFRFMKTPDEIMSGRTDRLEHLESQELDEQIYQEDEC
Procedure, shortened: as §1

Which results are given for CATCGA?
binding signal (FEV): 1.05 fold enrichment (6-mer frequency, TF over GST control); binding signal (ETV5): 1.17 fold enrichment (6-mer frequency, TF over GST control); binding signal (HSF1): 1.42 fold enrichment (6-mer frequency, TF over GST control); binding signal (SPIC): 1.06 fold enrichment (6-mer frequency, TF over GST control); binding signal (ELF4): 1.12 fold enrichment (6-mer frequency, TF over GST control); binding signal (ELK4): 1.06 fold enrichment (6-mer frequency, TF over GST control); binding signal (ETV2): 1.16 fold enrichment (6-mer frequency, TF over GST control); binding signal (ELF3): 1.04 fold enrichment (6-mer frequency, TF over GST control); binding signal (CRX): 1.05 fold enrichment (6-mer frequency, TF over GST control); binding signal (ETV1): 1.05 fold enrichment (6-mer frequency, TF over GST control); binding signal (ERF): 1.16 fold enrichment (6-mer frequency, TF over GST control); binding signal (ETV3L): 1.21 fold enrichment (6-mer frequency, TF over GST control); binding signal (ETS2): 1.15 fold enrichment (6-mer frequency, TF over GST control); binding signal (SPDEF): 1.04 fold enrichment (6-mer frequency, TF over GST control); binding signal (ETV7): 1.13 fold enrichment (6-mer frequency, TF over GST control); binding signal (ELF5): 1.05 fold enrichment (6-mer frequency, TF over GST control); binding signal (ETV3): 1.08 fold enrichment (6-mer frequency, TF over GST control); binding signal (ETV6): 1.01 fold enrichment (6-mer frequency, TF over GST control)

Source: paper PMC7862700, “An all-to-all approach to the identification of sequence-specific readers for epigenetic DNA modifications on cytosine”
